The source of these data is PubChem BioAssay (Tox21).

Molecules are shown by their SMILES. Inconclusive results are not listed. Calls of active or inactive are those of the source. Unless noted, calls follow the shape of the full dose curve.

A short description of assay [1]: Nuclear factor erythroid 2-related factor 2/antioxidant responsive element (Nrf2/ARE) small molecule agonists: luciferase reporter gene qHTS assay in human keratinocytes (AID 1919969). Also: nearly all actives have a fitted effect of over 35% in size. Also: potency is read from the fitted curve at half-maximal effect. In general terms: In a reporter assay the amount or activity of a reporter protein is the signal.
Assay [2] concerns the target Gonadotropin-releasing hormone receptor (Homo sapiens) (UniProt P30968). The assay can be described thus: Human gonadotropin-releasing hormone receptor (GnRHR) small molecule agonists, calcium flux assay in GnRHR-HEK293 cells (AID 1920063). Also: nearly all actives have a fitted effect of over 35% in size. The method in brief: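 Fluorescence kinetics (480 nm excitation, 540 nm emission; 3 min, 1 s steps) report calcium mobilisation in human GnRHR-HEK293 cells in agonist mode. Dye incubation: 1 h, 37 C.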
A general note: A change in cytosolic calcium serves as a functional read-out for many receptors and channels.

Assay [3] has as its target KiSS-1 receptor (Homo sapiens) (UniProt Q969F8). The assay is described as follows: Human kisspeptin (KISS1R) small molecule agonists, calcium flux assay in KISS1R-HEK293 cells (AID 1920064; active = well fitted activation curve with a large enough effect in the repeat runs). Put shortly:
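Measures KISS1R agonism through calcium-sensitive dye fluorescence in stably transfected HEK293 cells, read for 3 min after pin-tool compound delivery; 15-point titrations in triplicate.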

A short description of assay [4]: G protein-coupled receptor (GPCR) small molecule agonists, calcium flux assay: HEK293 wild type cell line counter screen (AID 1920065). The method in brief:
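Readout: fluorescence at 480 nm excitation/540 nm emission, sampled at 1 s intervals for 3 min. Cells had been cultured 18 h, then dye-loaded 1 h at 37 C before compound or ATP addition.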

Assay [5] in a line: p53 small molecule agonists, cell-based qHTS assay with rat liver microsomes (AID 1963578). Put shortly:
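Read-out is beta-lactamase reporter fluorescence (LiveBLAzer, 2 h, room temperature, dark) in p53RE-bla cells treated 16 h at 37 C with compound, rat liver microsomes and NADPH, both 0.5 mg/mL final.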

Assay [6] can be described thus: p53 small molecule agonists, cell-based qHTS assay with human liver microsomes: qHTS cell viability counter screen (AID 1963579). Also: nearly all actives have a fitted effect of over 45% in size. Also: potency is read from the fitted curve at half-maximal effect. The method in brief:
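Cells carrying the p53 response-element beta-lactamase reporter are treated for 16 h at 37 C with test compounds in the presence of human liver microsomes and NADPH (both 0.5 mg/mL final); ATP-based CellTiter-Glo luminescence then reports viability.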
On the technique in general: In qHTS, concentration-response curves come from the screen itself.

A short description of assay [7]: p53 small molecule agonists, cell-based qHTS assay with rat liver microsomes: qHTS cell viability counter screen (AID 1963580). Also: nearly all actives have a fitted effect of over 45% in size. The method in brief:
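HCT-116 p53RE-bla, 4,000 cells/well, 5 h pre-incubation; cpd + rat liver microsomes 0.5 mg/mL + NADPH 0.5 mg/mL (final); 16 h, 37 C; CellTiter-Glo, 30 min RT; luminescence.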

Assay [8] in a line: p53 small molecule agonists, cell-based qHTS assay: qHTS cell viability counter screen (AID 1963581). Also: nearly all actives have a fitted effect of over 45% in size. The method in brief: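 In the same plates used for the p53 bla reporter, HCT-116 cells given compounds for 16 h at 37 C received CellTiter-Glo; luminescence was recorded 30 min later at room temperature.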
Assay [9] in a line: p53 small molecule agonists, cell-based qHTS assay (AID 1963582; active = well fitted activation curve with a large enough effect in the signal ratio in the repeat runs, not every such curve was filed as active; the % refers to the signal ratio). Put shortly:
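Compounds are pin-transferred in DMSO onto p53RE-bla cells and incubated 16 h at 37 C. The B/G FRET beta-lactamase substrate is then applied for 2 h at RT and fluorescence recorded.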

Assay [10] addresses 5-hydroxytryptamine receptor 2A (Homo sapiens) (UniProt P28223). The assay is described as follows: 5-hydroxytryptamine receptor 2A (HTR2A) small molecule antagonists, cell-based qHTS assay (AID 1963586). Also: nearly all actives have a fitted effect of over 45% in size. The method in brief:
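Antagonist-mode intracellular calcium assay: DOI (4 nM) added after 5 min compound pre-incubation at room temperature to dye-loaded HTR2A-CHO cells. Fluorescence followed for 3 min, sampled every second.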

Assay [11] shares this target. The assay is described as follows: 5-hydroxytryptamine receptor 2A (HTR2A) small molecule agonists, cell-based qHTS assay (AID 1963587). Also: nearly all actives have a fitted effect of over 30% in size. The method in brief:
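Kinetic calcium-flux fluorescence (2 min, 1 sec intervals) after compound addition in agonist mode. HTR2A-CHO cells were cultured 18 h, then dye-loaded 1 h at 37 C.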

The target of assay [12] is Muscarinic acetylcholine receptor M1 (Homo sapiens) (UniProt P11229). The assay is described as follows: Cholinergic receptor muscarinic 1 (CHRM1) small molecule antagonists, cell-based qHTS assay (AID 1963588). Also: nearly all actives have a fitted effect of over 40% in size. Also: potency is read from the fitted curve at half-maximal effect. The method in brief:
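CHRM1-CHO calcium-flux assay, antagonist mode. Cells were seeded 18 h, dye-loaded 1 h at 37 C and given compound for 5 min at RT, then acetylcholine was added at 50nM. FDSS fluorescence was read 3 min; 15 concentrations, three runs.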

Assay [13] shares this target. The assay can be described thus: Cholinergic receptor muscarinic 1 (CHRM1) small molecule agonists, cell-based qHTS assay (AID 1963589). Also: nearly all actives have a fitted effect of over 35% in size. The method in brief: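 Each compound was tested at 15 concentrations across three independent runs on dye-loaded CHO cells stably expressing human CHRM1, reading intracellular calcium fluorescence kinetically at 1 sec intervals.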

Assay [14] can be described thus: cAMP Responsive Elements (CRE) small molecule agonists, cell-based qHTS assay (AID 1963590). The method in brief: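 Cell line: CRE-bla HEK 293T; medium DMEM/10% dialyzed FBS/0.1 mM NEAA/1 mM pyruvate/25 mM HEPES; 3 h compound exposure; beta-lactamase FRET readout after 2 h substrate loading at RT.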
For assay [15], the target named is Beta-2 adrenergic receptor (Homo sapiens) (UniProt P07550). The assay is described as follows: Adrenergic beta2 receptor (ADRB2) small molecule antagonists, cell-based qHTS assay (AID 1963592). Also: series mostly up to about 92 µM; nearly all actives have a fitted effect of over 50% in size. The method in brief:
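Cells (CHO, stable ADRB2 overexpression) incubated 18-20hr at 37C; compounds added from DMSO; agonist mix (1nM isoproterenol, 100uM IBMX, 25uM Ro-20-1724) added; 0.5hr RT; d2-cAMP and anti-cAMP-cryptate added; 1hr RT; 665/615 nm read.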

Assay [16] has the same target. The assay can be described thus: Adrenergic beta2 receptor (ADRB2) small molecule agonists, cell-based qHTS assay (AID 1963593).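 Also: CHO cells stably overexpressing human ADRB2.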 Put shortly:
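CHO cells stably over-expressing ADRB2 were plated overnight at 37C, then dosed with compounds plus a stimulation mix containing 100uM IBMX and 25uM Ro-20-1724 for 0.5hr at room temperature. cAMP was measured by HTRF competition, 1hr.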

The target of assay [17] is D(2) dopamine receptor (Homo sapiens) (UniProt P14416). The assay can be described thus: Dopamine D2 receptor (DRD2) small molecule agonists, cell-based qHTS assay (AID 1963594). Also: nearly all actives have a fitted effect of over 35% in size. Put shortly:
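cAMP accumulation in DRD2-HEK293 cells measured by HTRF after 1 h detection; compounds added 10 min before NKH477 (200nM […]) forskolin-analogue stimulation, 30 min at room temperature, with Ro20-1724 present at 0.1 mM final.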

Assay [18] is described as follows: cAMP Responsive Elements (CRE) small molecule antagonists, cell-based qHTS assay (AID 1963591; active = well fitted inhibition curve with a large enough effect in the signal ratio in the repeat runs, not every such curve was filed as active; the % refers to the signal ratio). Put shortly: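 Inhibition of NKH477-driven (0.25 uM final) CRE-beta-lactamase signal in HEK293T cells, 3 h compound exposure at 37 °C, detected by FRET substrate fluorescence.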
In assay [19] the target is D(2) dopamine receptor (Homo sapiens) (UniProt P14416). The assay is described as follows: Dopamine D2 receptor (DRD2) small molecule antagonists, cell-based qHTS assay (AID 1963595; active = well fitted inhibition curve with a large enough effect in the signal ratio in the repeat runs, with a control signal flat; the % refers to the signal ratio). The method in brief: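 HEK293 cells stably expressing DRD2, preincubated with 0.1 mM Ro20-1724 and compounds 10 min, were stimulated with 200 nM NKH477 plus 12 nM quinpirole for 30 min at room temperature; cAMP measured by HTRF (665/620 nm).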
Chain of D(2) dopamine receptor (Homo sapiens) (P14416 whole entry, looked up): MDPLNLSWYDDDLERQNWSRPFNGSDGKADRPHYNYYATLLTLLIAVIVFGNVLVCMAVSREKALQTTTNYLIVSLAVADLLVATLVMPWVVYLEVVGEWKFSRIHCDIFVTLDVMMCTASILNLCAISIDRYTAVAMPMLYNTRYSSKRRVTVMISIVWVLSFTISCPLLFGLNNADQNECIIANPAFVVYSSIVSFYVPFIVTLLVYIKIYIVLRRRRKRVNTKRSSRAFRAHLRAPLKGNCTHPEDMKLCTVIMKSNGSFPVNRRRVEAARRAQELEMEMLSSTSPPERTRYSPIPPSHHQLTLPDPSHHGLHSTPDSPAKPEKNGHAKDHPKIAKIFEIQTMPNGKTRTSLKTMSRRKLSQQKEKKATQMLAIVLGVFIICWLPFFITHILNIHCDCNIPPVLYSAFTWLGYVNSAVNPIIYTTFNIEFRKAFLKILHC

Assay [20] in a line: p53 small molecule agonists, cell-based qHTS assay with human liver microsomes (AID 1963577). The method in brief:
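Compounds act here after metabolic activation: human liver microsomes and NADPH, both at 0.5 mg/mL final, were co-added to p53RE-bla cells. Incubation ran 16 h at 37 C, followed by LiveBLAzer detection.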

Chain of 5-hydroxytryptamine receptor 2A (Homo sapiens) (P28223 whole entry, looked up): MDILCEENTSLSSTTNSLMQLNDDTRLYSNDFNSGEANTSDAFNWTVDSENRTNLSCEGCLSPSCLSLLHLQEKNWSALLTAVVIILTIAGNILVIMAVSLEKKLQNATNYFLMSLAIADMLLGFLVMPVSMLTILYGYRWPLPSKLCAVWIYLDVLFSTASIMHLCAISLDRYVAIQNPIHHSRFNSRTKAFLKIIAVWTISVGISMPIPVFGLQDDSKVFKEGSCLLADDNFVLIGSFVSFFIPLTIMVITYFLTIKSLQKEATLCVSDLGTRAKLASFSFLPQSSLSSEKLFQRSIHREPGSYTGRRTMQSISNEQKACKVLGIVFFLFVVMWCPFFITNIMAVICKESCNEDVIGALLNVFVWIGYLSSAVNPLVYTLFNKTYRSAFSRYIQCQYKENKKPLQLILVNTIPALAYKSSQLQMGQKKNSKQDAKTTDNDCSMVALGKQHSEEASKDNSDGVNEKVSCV
Chain of KiSS-1 receptor (Homo sapiens) (Q969F8 whole entry, looked up): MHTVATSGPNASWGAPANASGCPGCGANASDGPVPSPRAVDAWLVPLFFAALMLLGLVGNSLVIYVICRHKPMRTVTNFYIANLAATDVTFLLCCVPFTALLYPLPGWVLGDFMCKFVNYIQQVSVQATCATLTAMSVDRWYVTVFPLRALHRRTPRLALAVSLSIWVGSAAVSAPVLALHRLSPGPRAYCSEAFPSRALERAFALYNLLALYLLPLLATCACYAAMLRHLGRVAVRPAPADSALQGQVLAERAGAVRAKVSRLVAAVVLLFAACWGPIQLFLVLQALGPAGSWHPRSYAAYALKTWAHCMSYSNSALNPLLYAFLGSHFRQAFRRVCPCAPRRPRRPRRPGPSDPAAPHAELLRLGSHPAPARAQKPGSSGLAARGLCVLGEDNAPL
Chain of Gonadotropin-releasing hormone receptor (Homo sapiens) (P30968 whole entry, looked up): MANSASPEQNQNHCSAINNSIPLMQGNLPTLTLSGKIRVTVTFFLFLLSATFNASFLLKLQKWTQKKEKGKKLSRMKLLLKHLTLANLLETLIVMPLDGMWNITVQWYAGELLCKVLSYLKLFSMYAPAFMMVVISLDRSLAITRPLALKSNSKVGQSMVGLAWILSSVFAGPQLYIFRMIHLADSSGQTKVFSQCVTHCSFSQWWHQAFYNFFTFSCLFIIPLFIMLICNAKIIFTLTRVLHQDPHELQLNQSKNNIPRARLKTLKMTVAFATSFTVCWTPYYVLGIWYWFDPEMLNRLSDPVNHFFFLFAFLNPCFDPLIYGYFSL
Chain of Muscarinic acetylcholine receptor M1 (Homo sapiens) (P11229 whole entry, looked up): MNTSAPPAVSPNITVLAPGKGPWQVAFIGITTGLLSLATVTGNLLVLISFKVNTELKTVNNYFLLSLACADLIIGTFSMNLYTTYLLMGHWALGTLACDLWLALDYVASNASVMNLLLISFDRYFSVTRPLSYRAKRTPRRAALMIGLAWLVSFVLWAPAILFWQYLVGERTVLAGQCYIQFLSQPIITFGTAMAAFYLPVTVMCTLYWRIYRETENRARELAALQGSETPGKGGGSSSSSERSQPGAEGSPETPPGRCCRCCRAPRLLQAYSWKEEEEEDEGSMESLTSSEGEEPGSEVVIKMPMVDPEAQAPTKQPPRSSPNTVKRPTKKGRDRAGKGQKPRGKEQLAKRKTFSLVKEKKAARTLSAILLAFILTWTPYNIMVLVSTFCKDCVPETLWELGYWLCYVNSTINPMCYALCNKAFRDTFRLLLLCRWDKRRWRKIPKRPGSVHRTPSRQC
Chain of Beta-2 adrenergic receptor (Homo sapiens) (P07550 whole entry, looked up): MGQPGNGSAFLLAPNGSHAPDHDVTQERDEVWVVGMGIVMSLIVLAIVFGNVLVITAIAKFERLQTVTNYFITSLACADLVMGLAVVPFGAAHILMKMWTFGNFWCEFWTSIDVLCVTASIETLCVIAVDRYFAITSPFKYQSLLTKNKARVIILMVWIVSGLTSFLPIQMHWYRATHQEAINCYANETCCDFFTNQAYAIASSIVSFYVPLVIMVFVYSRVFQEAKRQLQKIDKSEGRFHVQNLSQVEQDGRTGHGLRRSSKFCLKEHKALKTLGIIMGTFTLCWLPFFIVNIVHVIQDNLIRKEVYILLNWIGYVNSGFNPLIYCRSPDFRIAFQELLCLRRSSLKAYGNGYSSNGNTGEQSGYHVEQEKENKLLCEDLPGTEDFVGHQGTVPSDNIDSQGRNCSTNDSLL

In the case of `O=C(CCCCCCC(=O)Nc1ccccc1)NO`, in assay [1], the Potency was 8.41 µM (active). Also, the Potency result in [2], in assay [3], in assay [4], in assay [5], in [6] and in [7] was “inactive” each time. Moreover, the Potency entry in assay [8], in [9], in assay [10], in assay [11], in assay [12] and in [13] was “inactive” in each case. For the same compound, the Potency entry in assay [14], in assay [15], in [16] and in [17] was “inactive” in each case.

Take `O=C(Nc1ccc(S(=O)(=O)N2CCOCC2)cc1)c1cc(Cl)ccc1NS(=O)(=O)c1ccc(Cl)s1`: the Potency entry in assay [1], in assay [2], in assay [3], in assay [4], in [5] and in assay [6] was “inactive” in each case. For the same compound, the Potency result in [7], in [8], in assay [12], in assay [13], in assay [14] and in assay [18] was “inactive” in each case. Also, the Potency result in assay [15] and in assay [19] was “inactive” in each case.

Regarding `CC[C@H]1CC[C@H](NCc2cc3c(cc2OC)[C@H]2C[C@H]2C(=O)N3C)[C@H](c2ccccc2)N1`, the figures for the Potency in [1] and in assay [12] were 30.6 µM (active) and 0.0472 µM (active), respectively. In addition, the Potency entry in [2], in assay [3], in assay [4], in assay [5], in [6] and in assay [10] was “inactive” each time. For the same compound, the Potency result in assay [11], in [13], in assay [18], in [15], in assay [17] and in assay [19] was “inactive” in each case.

Regarding `COc1ccc(N=Nc2cc(C)c(N=Nc3ccc(S(=O)(=O)O)cc3)cc2OC)cc1`, the Potency result in assay [1], in assay [2], in assay [3], in [4], in assay [20] and in assay [6] was “inactive” in each case. For the same compound, the Potency result in assay [8], in assay [9], in assay [10], in [11], in [12] and in assay [13] was “inactive” each time. Besides, the Potency entry in assay [17] and in assay [19] was “inactive” in each case.

As to `Cc1cc(O)c2c(c1)C(=O)c1cc(O)cc(O)c1C2=O`, in [1], the Potency is 33.6 µM (active). The Potency result in [2], in assay [3], in assay [4], in assay [20], in assay [6] and in assay [7] was “inactive” in each case. Also, the Potency entry in assay [8], in assay [10], in assay [11], in assay [12], in assay [13] and in assay [16] was “inactive” each time. In addition, the Potency result in assay [19] is “inactive”.

On to `COC(=O)C1=C(C)NC(C)=C(C(=O)OCCc2ccc(N3CCN(C(c4ccccc4)c4ccccc4)CC3)cc2)C1c1cccc([N+](=O)[O-])c1` (centres undefined), for which the Potency entry in assay [1], in assay [2], in assay [3], in assay [4], in [5] and in assay [6] was “inactive” throughout. Besides, the Potency entry in [7], in assay [8], in [9], in assay [10], in assay [11] and in assay [12] was “inactive” in each case. Moreover, the Potency entry in assay [13], in [14], in [18], in [15], in assay [16] and in [17] was “inactive” each time. Moreover, the Potency result in assay [19] is “inactive”.

With `CCc1cc(Cc2cc(CC)c(N)c(CC)c2)cc(CC)c1N`, the Potency result in assay [1], in assay [2], in [3], in assay [4], in [20] and in assay [10] was “inactive” in each case. Moreover, the Potency entry in [11], in [12], in [13], in [14] and in assay [18] was “inactive” throughout. The Potency in [6] was 40.8 µM (active).

With `CNS(=O)(=O)c1cc(C(=O)N2CCC(CCN3C4CCC3CC(n3c(C)nc5ccccc53)C4)(c3cccc(F)c3)CC2)c(Cl)cc1F` (centres undefined), the Potency result in assay [1], in assay [2], in assay [3], in [4], in assay [5] and in [6] was “inactive” each time. Also, the Potency entry in assay [7], in [8], in assay [10], in assay [11], in assay [13] and in assay [15] was “inactive” in each case. Besides, the Potency entry in [16], in assay [17] and in assay [19] was “inactive” throughout.
